# LEDGF integ inh: blocks HIV-1 LEDGF/p75-dependent DNA integration | TR-FRET IN-LEDGF/p75 DNA integration, Eu/Cy5 | inhibition, % at 3.7 µM | 0.64% of 370,000 active;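 active = inhibition above the screen-wide mean plus 3 SD, cut at about 13% in these data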;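 note: signal is the Cy5 over europium emission ratio at 671 and 618 nm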
# MBD2 DNA inh: inhibitors of human MBD2 binding to methylated oligonucleotide | inhibition, % at 4.4 µM | 0.31% of 370,000 active | TR-FRET | AID 686964 | Q9UBB5; in the data active = inhibition above about 13%
# UHRF1 binding: UHRF1 methyl-DNA binding inhibition. Q96T88. UHRF1 binding to methylated oligo, TR-FRET. inhibition, % at 4.4 µM. 0.75% of 370,000 active. AID 687016; in the data active = inhibition above about 21%;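 note: UHRF1 SRA domain binding a hemimethylated CpG hairpin DNA probe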
# Target sequence (Q96T88 whole entry, looked up, the tested form may be a part): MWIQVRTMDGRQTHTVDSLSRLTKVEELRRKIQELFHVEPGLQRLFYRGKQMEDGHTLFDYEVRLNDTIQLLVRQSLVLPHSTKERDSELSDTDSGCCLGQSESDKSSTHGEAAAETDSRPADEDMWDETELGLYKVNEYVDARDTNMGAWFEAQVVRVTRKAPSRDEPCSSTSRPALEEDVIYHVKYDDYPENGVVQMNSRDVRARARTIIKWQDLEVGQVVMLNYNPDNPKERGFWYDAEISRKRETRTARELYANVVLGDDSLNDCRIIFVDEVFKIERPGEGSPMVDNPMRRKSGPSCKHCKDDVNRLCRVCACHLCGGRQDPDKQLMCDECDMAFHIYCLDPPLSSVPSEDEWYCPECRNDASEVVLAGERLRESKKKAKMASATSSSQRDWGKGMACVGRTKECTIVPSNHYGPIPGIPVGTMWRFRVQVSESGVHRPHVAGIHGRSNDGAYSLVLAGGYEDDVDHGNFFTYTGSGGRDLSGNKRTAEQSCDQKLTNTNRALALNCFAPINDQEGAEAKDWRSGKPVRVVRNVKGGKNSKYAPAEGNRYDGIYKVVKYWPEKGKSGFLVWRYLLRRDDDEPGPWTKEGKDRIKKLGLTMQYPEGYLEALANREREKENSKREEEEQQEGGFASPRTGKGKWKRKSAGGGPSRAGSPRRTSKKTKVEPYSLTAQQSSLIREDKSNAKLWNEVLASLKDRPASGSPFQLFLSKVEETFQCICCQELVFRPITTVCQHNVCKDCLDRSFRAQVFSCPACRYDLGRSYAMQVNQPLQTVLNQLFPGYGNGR
# Rin1 Abl inh: blocks binding of human Rin1 to Abl. P00519+Q13671. TR-FRET Rin1/Abl binding, biochemical. inhibition, % at 7.35 µM. 0.4% of 360,000 active; in the data active = inhibition above about 5%, passing the limit was not always enough
# Neddyl block: cullin neddylation inhibition | AID 651699 | calls only at 25 µM | P61081+Q13564 | TR-FRET cullin neddylation, biochemical | 0.58% of 360,000 active; in the data active = inhibition above about 36%
# KLK7 zymogen act: proKLK7 (human) activation, primary screen. 0.9% of 370,000 active. P49862. AID 652039. purified proKLK7, EDANS-DABCYL substrate fluorescence; 100% is mature enzyme control, 0% vehicle. activation, % at 7 µM;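 active = activation above the mean of all tested compounds plus 3 SD, computed per campaign excluding outliers beyond control limits, cut at about 13% in these data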
# Neddyl conf: confirmation of human cullin neddylation inhibitors | 13% of 1,800 active | shares compounds with Neddyl block | TR-FRET cullin neddylation biochemical assay | calls only at 25 µM | AID 652217; in the data active = inhibition above about 40%;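 note: neddylation substrate is the cullin 1 ring ligase complex with SKP2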
# Calls only; n = inactive; x = not tested or not shown; + = active, no number. This is a sample that favours compounds with a hit; in the whole collection about 3.1% have one here.
SMILES,LEDGF integ inh,MBD2 DNA inh,UHRF1 binding,Rin1 Abl inh,Neddyl block,KLK7 zymogen act,Neddyl conf
Nc1nc2c(ncn2[C@@H]2O[C@H](C(=O)NCCCc3ccccc3)[C@@H](O)[C@H]2O)c(=O)[nH]1,n,n,n,x,x,n,x
CN1C(=O)c2cccc3c(S(=O)(=O)Nc4ccccc4F)ccc1c23,n,n,n,n,n,n,x
O=C(Nc1ccccc1)Nc1cccc(-c2cn3cccnc3n2)c1,n,n,n,n,n,n,x
CCCCc1nnc(NC(=O)COc2ccc3c(C)cc(=O)oc3c2)s1,n,n,n,x,x,n,x
Cc1ccc2cc3cc(C(=O)NCCCN4CCc5ccccc5C4)oc3nc2c1,n,n,n,n,+,n,+
CC(=O)C(Cc1ccccc1)NC(=O)CN1c2cccc3cccc(c23)S1(=O)=O (stereo not drawn),n,n,n,n,+,n,n
CCOC(=O)C1CCN(C(=O)COC(=O)c2ccc(Br)o2)CC1,n,n,n,n,n,n,x
Cn1c2ccc(F)cc2c2ncn(CCCN(CCO)CCO)c(=O)c21,n,n,n,n,+,n,n
CC(CCc1ccccc1)NC(=O)C1CCN(S(=O)(=O)c2cnc[nH]2)CC1 (stereo not drawn),n,n,n,n,n,n,x
Cc1[nH][nH]c(=O)c1C(c1ccc(-c2cccc(C(=O)O)c2)o1)c1c(C)[nH][nH]c1=O,n,n,n,n,n,n,x
CCOc1ccc(Nc2nc3ccccc3n2C)cc1,n,n,n,n,n,n,x
Cc1cc(Cl)n2c(nc3ccccc32)c1C#N,n,n,n,n,x,n,x
Cc1nc(=S)c2c([nH]1)-c1ccccc1CC21CCCCC1,n,n,n,n,n,n,x
CCN(CC)c1ccc(C(=O)N/N=C/c2ccc(OC)cc2OC)cc1,n,n,n,n,+,n,n
C=CCn1c(N)c(C(=O)Nc2cccc(C)c2)c2nc3ccccc3nc21,n,n,n,n,x,n,x
COc1ccc(C2C3=C(COC3=O)Oc3cc4c(cc32)OCO4)cc1OC (stereo not drawn),n,n,n,n,n,n,x
COC(=O)c1cc2c(ccn2-c2ccc(F)cc2)n1CC(=O)OC(C)C,n,n,n,n,+,n,n
CC1Cc2cccc3c(O)c(C(=O)c4nn[nH]n4)c(=O)n1c23 (stereo not drawn),n,n,n,n,n,n,x
Cc1ccc2c(c1)COc1c3ccc(C(=O)NC(C)C)cc3nn1-2,n,n,n,n,+,n,+
COc1cc(/C=C/C(=O)Nc2ccc(N3CCCCC3)c(S(=O)(=O)Nc3ccccc3Cl)c2)cc(OC)c1OC,n,n,n,n,+,n,n
CCSC1=C(C#N)C(c2ccc(C)o2)CC(=O)N1 (stereo not drawn),n,n,n,n,+,n,n
COc1ccc2ccc(=O)oc2c1CC(=O)C(C)C,n,n,n,n,+,n,n
CN1CCN(Cc2c(O)ccc3c(=O)c(Oc4ccccc4Cl)c(C(F)(F)F)oc23)CC1,n,n,n,n,n,n,x
O=C1CSC(c2cn(-c3ccccc3)nc2-c2cc3ccccc3oc2=O)N1Cc1cccnc1 (stereo not drawn),n,n,n,n,+,n,n
C#CCN1CC(COc2ccccc2)Oc2cccc(Oc3ccc(SC)c(C)c3)c2S1(=O)=O (stereo not drawn),n,n,n,x,x,n,x
SMILES,LEDGF integ inh,MBD2 DNA inh,UHRF1 binding,Rin1 Abl inh,Neddyl block,KLK7 zymogen act,Neddyl conf
CN1CCOc2c1cnn(CCO)c2=O,n,n,n,n,+,n,n
COc1ccc(Br)cc1/C=N/n1c(COc2ccccc2)n[nH]c1=S,n,n,n,n,n,n,x
O=C(O)c1ccc2nc(-c3ccccc3)sc2c1,n,n,n,n,n,n,x
COc1cccc([C@@H]2CC=C(C(=O)O)[C@H](c3ccc(F)cc3)N2S(=O)(=O)c2ccc(C)cc2)c1,n,n,n,n,+,n,n
Cc1cccc(C(=O)O[C@@H]2[C@H](Cc3ccccc3)NS(=O)(=O)[C@H]3C[C@@H]4C=C[C@]23O4)c1,n,n,n,n,n,n,x
CCC(=O)Nc1ccc(C(=O)CSc2nnc(-c3ccc(NS(=O)(=O)CC)cc3)o2)cc1OC,n,n,n,n,+,n,n
Clc1ccc(Cn2c(/C=C/c3ccco3)nc3ccccc32)cc1,n,n,n,n,x,n,x
O=C(c1cc2nc(-c3ccccc3)cc(C(F)(F)F)n2n1)N1CCCC1,n,n,n,n,+,n,n
CC(C)CC[n+]1ccn(-c2nc3ccccc3nc2[N-]S(=O)(=O)c2ccccc2)c1,n,n,n,n,+,n,n
CCOC(=O)c1sc(NC(=O)CSC(=S)N2CCN(C)CC2)nc1C,n,n,n,n,n,n,x
CCOC(=O)C1=NN(c2ccc(C)cc2)CC1C(=O)OC (stereo not drawn),n,n,n,n,+,n,n
COc1cccc(NC(=O)Nc2nc3ncccn3c2-c2ccc(C(F)(F)F)cc2)c1,n,n,n,x,x,n,x
COc1ccc(CNS(=O)(=O)c2ccc3c(c2)NC(=O)C(C)S3)cc1 (stereo not drawn),n,n,n,n,n,n,x
CC1(C)Cc2c(cnn2-c2ccc(F)cc2)C(NC(=O)C2=NNC(=O)CC2)C1 (stereo not drawn),n,n,n,n,n,n,x
Cn1c2ccccc2c(=O)c2c(=O)n(C3CCCCCC3)c(C3CCCCC3)nc21,n,n,n,n,n,n,x
O=C(NCCCc1ccccc1)c1ccccc1O,n,n,n,n,+,n,n
O=C(NCCSc1ccccn1)c1ccc(Cl)cc1,n,n,n,n,n,n,x
O=C(c1cnn2c(C(F)(F)F)cc(-c3ccc4c(c3)OCO4)nc12)N1CCCCC1,n,n,n,n,+,n,n
CN(C)CCN(C(=O)/C=C/c1cccs1)c1nc2ccc(Br)cc2s1,n,n,n,n,+,n,n
CN(C)CCN(Cc1ccccc1)C(=O)C1CCN(c2ncnc3c2nc2n3CCCCC2)CC1,n,n,n,n,+,n,n
COC(=O)C1=C(C)NC(=S)NC1c1ccc(-c2cccc(Cl)c2)o1 (stereo not drawn),n,n,n,n,n,n,x
COc1cccc(OC)c1C(=O)Nc1ccccc1N1CCCCC1,n,n,n,n,n,n,x
O=S(=O)(c1ccc(Cl)cc1)N1c2ccccc2Oc2nc3ccccc3nc21,n,n,n,n,+,n,n
Cc1ccccc1N1CCN(C2CCCN(C(=O)c3cnsn3)C2)CC1 (stereo not drawn),n,n,n,n,n,n,x
O=C(COC(=O)c1ccccc1O)Nc1cccc(S(=O)(=O)NC2=NCCCCC2)c1,n,n,n,n,n,n,x

# From PubChem
